# Data as given in PubChem BioAssay.
# Several values for one entry are separate records, joined by “and”; a condition that tells them apart may be missing. Equal entries are not always repeated. Results filed as inconclusive are left out. For part of these data: Results with a measured potency or affinity are listed apart. Activity calls are given as the source filed them.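 The calls were made as follows, unless noted: active = thallium flux through the channel raised or lowered by more than 3 SD from vehicle-only wells, actives on both sides; inactive = the rest.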
# Assays:
# [1] = system: Aerobactin synthetase IucA (Klebsiella pneumoniae); experiment: inhibition of K. pneumoniae IucA enzyme – biochemical, Tocris library, absorbance (AID 1345561; call rule not given here;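 also: 100% = enzyme without compound and 0% = no enzyme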); details: purified IucA enzyme assay, absorbance (OD) read-out; stronger effect = lower value;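 tested at 8 µM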
# R275C/beta4 = experiment: BK channel mutant inhibitors and activators – cell-based, U2OS BacMam, thallium flux, beta subunits, selectivity assay, profiling panel (AID 1259406); details: U2OS BacMam BK variants, at 30 µM;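 also: initial slope of Thallos dye fluorescence rise after thallium is added; log ratio against the mean of 0.3% DMSO vehicle wells on the same plate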
# [2] = MELAS cybrid and Rieske KO viability enhancers – cell-based, MELAS cybrids, Rieske KO mouse fibroblasts, CellTiter-Glo, primary screen (AID 1508586;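 active = mean z-score across replicates of 1.96 or higher in either the MELAS or the Rieske mutant cell line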;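 also: z relative to plate mean and SD of compound and empty wells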); details: low glucose
# [3] = biological target: NAD(+) hydrolase SARM1 (Homo sapiens) (UniProt Q6SZW1); experiment: blocking NAD cleavage by SARM1 SAM-TIR – cell lysate, NAD-Glo luminescence (AID 1508614;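 active = compound whose remaining NAD level is above about 45 nM, limit read from the data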;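 also: higher remaining NAD means stronger inhibition of SARM1 NADase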); details: SAM-TIR HEK293T lysate NADase, at 1 µM, stronger effect = higher value
# [4] = biological target: Mitogen-activated protein kinase 7 (Homo sapiens) (UniProt Q13164); experiment: Gal4-ERK5 driven luciferase induction – cell-based, HTS, primary screen (AID 1508626;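 active = luciferase signal above three times the same-plate solvent-only control wells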;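 also: luciferase driven by Gal4-ERK5 fusion binding five Gal4 sites before minimal TATA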); details: HeLa Gal4-ERK5 transactivation, 18 h, at 5 µM, stronger effect = higher value
# [5] = viability loss in pontine glioma line – cell-based, SU-DIPG-XVII, MIPE5.0, CellTiter-Glo, qHTS, dose response (AID 1347060; cut-off not given, nearly all actives have AC50 up to about 26 µM;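 also: cells exposed to compound for 48 hours before viability readout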); details: CellTiter-Glo ATP luminescence
# [6] = viability loss in pontine glioma line – cell-based, SU-DIPG-XIII, MIPE4.0, CellTiter-Glo, qHTS, dose response (AID 1347061; cut-off not given, nearly all actives have AC50 up to about 37 µM;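 also: cells exposed to compound for 48 hours before readout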); details: CellTiter-Glo ATP luminescence
# [7] = viability loss in pontine glioma line – cell-based, JHH-DIPG-1, MIPE4.0, CellTiter-Glo, qHTS, dose response (AID 1347062; cut-off not given, nearly all actives have AC50 up to about 27 µM); details: JHH-DIPG-1 viability, CellTiter-Glo ATP luminescence
# [8] = chitosan synthesis blockers in C. neoformans – flow cytometry, Cibacron Brilliant Red staining (AID 1347148; call rule not given here;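 also: compound exposure lasted three days at 37 degrees C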); details: Cryptococcus neoformans chitosan, stronger effect = lower value; at 10 µM unless noted
# [9] = growth inhibition of DIPG cells – cell-based, MIPE4.0 library, CellTiter-Glo luminescence, qHTS (AID 1347066; cut-off not given, nearly all actives have AC50 up to about 30 µM;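 also: cells exposed to compound for 48 hours before readout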); details: SU-DIPG-VI viability, CellTiter-Glo ATP luminescence
# [10] = compounds altering viability of human ES cells (AID 493140; call rule not given here;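 also: cells exposed to compounds for four days before counting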); details: human embryonic stem cell survival screen; stronger effect = higher value
# [11] = blockers of polyQ-driven CASP3 activation – cell-based (AID 1583); details: polyglutamine-induced caspase-3 activation, cell assay; stronger effect = higher value;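 tested at 10 µM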
# [12] = yeast 75Q aggregation reduction – 75Q-TubU reporter (AID 1593); details: Yeast 75Q polyglutamine aggregation reporter
# [13] = restoration of touch response, mutant HTT neurons – whole organism, C. elegans mechanosensory neurons, N-terminal huntingtin (AID 1599); details: C. elegans polyQ-huntingtin mechanosensory neurons, stronger effect = higher value
# [14] = blockers of cytochrome c efflux from mitochondria – biochemical, purified mitochondria (AID 1603); details: stronger effect = lower value;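 also: mouse liver mitochondria challenged with calcium chloride; signal normalized to the plate average as 100%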
# [15] = polyglutamine aggregate formation blockers (AID 1604); details: polyglutamine-induced protein aggregation inhibition assay; stronger effect = higher value; tested at 2.5 µM
# [16] = glutamate transport activators, MN-1 cells, MN-1 cell line (AID 1612); details: MN-1 motor neuron cells, stronger effect = higher value;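 also: tested at 1 µM final; 0% = mean of DMSO vehicle wells on each plate; positive means more glutamate uptake than control and negative means less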
# [17] = GFP-Q80 aggregate reduction, neuronal-like cells, cell-based, NGF-treated PC12, GFPQ80 (AID 1614); details: PC12 NGF-treated GFP-polyQ80 inclusion reduction;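 also: lower means fewer inclusions and 0 means no inclusions at all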
# [18] = 75Q-TubH aggregate inhibition, S. cerevisiae, yeast (AID 1616); details: S. cerevisiae 75Q-TubH polyglutamine aggregation suppression; stronger effect = higher value
# [19] = MELAS cybrid survival, CellTiter-Glo 48 h, stronger effect = higher value
# [20] = Rieske KO mouse fibroblast survival, CellTiter-Glo 72 h
# NAD(+) hydrolase SARM1 (Homo sapiens), sequence (Q6SZW1 whole entry, looked up, the tested form may be a part): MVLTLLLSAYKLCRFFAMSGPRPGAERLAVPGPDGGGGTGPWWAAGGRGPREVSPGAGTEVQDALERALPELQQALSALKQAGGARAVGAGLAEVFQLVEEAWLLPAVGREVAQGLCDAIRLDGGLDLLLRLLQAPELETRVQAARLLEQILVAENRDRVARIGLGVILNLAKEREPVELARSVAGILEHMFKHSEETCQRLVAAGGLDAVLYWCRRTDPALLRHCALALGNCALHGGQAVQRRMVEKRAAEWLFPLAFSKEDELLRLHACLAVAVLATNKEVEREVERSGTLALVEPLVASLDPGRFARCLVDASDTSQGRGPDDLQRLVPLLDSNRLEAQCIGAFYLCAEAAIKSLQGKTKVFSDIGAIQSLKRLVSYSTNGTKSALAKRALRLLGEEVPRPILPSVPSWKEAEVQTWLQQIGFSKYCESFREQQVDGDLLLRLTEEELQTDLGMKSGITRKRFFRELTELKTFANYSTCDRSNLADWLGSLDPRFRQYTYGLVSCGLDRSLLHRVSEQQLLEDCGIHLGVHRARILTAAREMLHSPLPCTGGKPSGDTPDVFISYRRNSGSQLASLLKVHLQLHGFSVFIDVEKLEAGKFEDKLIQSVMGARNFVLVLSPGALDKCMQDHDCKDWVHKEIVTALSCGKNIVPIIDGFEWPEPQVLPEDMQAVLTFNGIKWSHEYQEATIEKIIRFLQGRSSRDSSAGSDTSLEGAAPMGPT
# Mitogen-activated protein kinase 7 (Homo sapiens), sequence (Q13164 whole entry, looked up, the tested form may be a part): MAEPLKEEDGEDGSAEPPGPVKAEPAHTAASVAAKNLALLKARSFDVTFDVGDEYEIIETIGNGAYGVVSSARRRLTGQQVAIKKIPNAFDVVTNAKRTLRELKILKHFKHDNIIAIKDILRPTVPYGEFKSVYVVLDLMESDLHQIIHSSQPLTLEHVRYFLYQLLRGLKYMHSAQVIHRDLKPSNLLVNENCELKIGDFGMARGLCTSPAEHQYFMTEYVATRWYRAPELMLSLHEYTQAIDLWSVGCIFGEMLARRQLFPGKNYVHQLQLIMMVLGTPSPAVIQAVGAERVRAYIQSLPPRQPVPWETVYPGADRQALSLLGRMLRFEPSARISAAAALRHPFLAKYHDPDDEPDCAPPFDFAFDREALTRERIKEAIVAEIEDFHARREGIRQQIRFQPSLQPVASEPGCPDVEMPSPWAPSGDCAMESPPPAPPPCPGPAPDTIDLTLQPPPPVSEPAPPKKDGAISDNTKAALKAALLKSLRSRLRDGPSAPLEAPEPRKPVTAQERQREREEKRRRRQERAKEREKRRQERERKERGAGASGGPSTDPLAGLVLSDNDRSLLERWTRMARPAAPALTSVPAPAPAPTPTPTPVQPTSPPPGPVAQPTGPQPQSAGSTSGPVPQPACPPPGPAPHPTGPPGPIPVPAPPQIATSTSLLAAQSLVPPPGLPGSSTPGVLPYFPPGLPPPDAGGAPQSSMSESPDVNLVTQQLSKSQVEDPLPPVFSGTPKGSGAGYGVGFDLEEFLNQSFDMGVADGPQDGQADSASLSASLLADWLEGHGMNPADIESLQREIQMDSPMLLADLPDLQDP
structure (smiles),measurement,setting,value
Oc1cc2c(cc1O)[C@H]1c3ccccc3CN[C@@H]1CC2,remaining activity,[1],97.5% (inactive)
same,log fold change Tl+ flux,R275C/beta4,0.0776 (inactive)
CCN(C(C)=O)c1cccc(-c2ccnc3c(C#N)cnn23)c1,z-score,[2]; [19],0.804 (inactive)
same,z-score,[2]; [20],0.277
same,remaining NAD,[3],10 nM (inactive)
CC12CCC(=O)C=C1CCC1C2CCC2(C)C(O)CCC12 (stereo unspecified),log fold change Tl+ flux,R275C/beta4,-0.00525 (inactive)
CN1CC[C@@H](c2ccc(F)cc2)[C@H](COc2ccc3c(c2)OCO3)C1,log fold change Tl+ flux,R275C/beta4,0.0863 (active)
c1ccc(Cn2ccnc2)cc1,log fold change Tl+ flux,R275C/beta4,-0.0192 (inactive)
Cc1ccc(-c2nc3ccc(C)cn3c2CC(=O)N(C)C)cc1,remaining NAD,[3],10 nM (inactive)
same,luciferase signal,[4],44 AU (inactive)
same,log fold change Tl+ flux,R275C/beta4,0.00879 (inactive)
C[C@]12CC[C@H](O)CC1=CC[C@@H]1[C@@H]2CC[C@@]2(C)[C@H]1CC[C@]2(C)O,log fold change Tl+ flux,R275C/beta4,-0.00925 (inactive)
CC(C)[C@]12O[C@H]1[C@@H]1O[C@]13[C@]1(O[C@H]1C[C@H]1C4=C(CC[C@@]13C)C(=O)OC4)[C@@H]2O,AC50,[5],186 nM (active)
same,outcome,[6],inactive
same,outcome,[7],inactive
same,fold fluorescence,[8],4.23 [at 138.7 µM] (inactive)
same,log fold change Tl+ flux,R275C/beta4,0.0135 (inactive)
Cc1ncc2n1-c1ccc(Cl)cc1C(c1ccccc1F)=NC2,log fold change Tl+ flux,R275C/beta4,0.138 (active)
CC[C@@H]1C=CC=CC[C@H](C)[C@@H](O)[C@@H](C)C(=O)[C@H](C)[C@@H](O)[C@H](C)C(=O)[C@H](C)[C@@H](O)[C@H](C)C=CC(=O)O[C@H]2[C@@H](C)[C@@H](CC1)O[C@@]1(CC[C@@H](C)[C@@H](C[C@H](C)O)O1)[C@@H]2C,log fold change Tl+ flux,R275C/beta4,-0.0178 (inactive)
C[C@]12CCC(=O)C=C1CC[C@@H]1[C@@H]2CC[C@@]2(C)[C@H]1CC[C@]2(C)O,outcome,[6],inactive
same,outcome,[7],inactive
same,outcome,[9],inactive
same,log fold change Tl+ flux,R275C/beta4,0.00989 (inactive)
CCCN1CCC[C@@H]2Cc3[nH]ncc3C[C@H]21,survival,[10],16 (inactive)
same,remaining activity,[1],126% (inactive)
same,z-score,[2]; [19],0.372 (inactive)
same,z-score,[2]; [20],-0.161
NCCc1c[nH]c2ccc(O)cc12,survival,[10],12.7 (inactive)
same,remaining activity,[1],97.8% (inactive)
same,fold fluorescence,[8],4 [at 283.7 µM] (inactive)
same,z-score,[2]; [19],-0.165 (inactive) and -0.0524 (inactive)
same,z-score,[2]; [20],-0.179 and -0.331
C=CCN1CC[C@]23c4c5ccc(O)c4OC2C(=O)CC[C@@]3(O)[C@H]1C5 (stereo partly specified),inhibition,[11],-6.59%
same,score,[12],1.27
same,rescue above control,[13],-8.32
same,cytochrome c release ratio,[14],1.12
same,inhibition of aggregation,[15],68.2%
same,glutamate uptake change,[16],-6.41%
same,inclusion score,[17],2
same,aggregation suppression score,[18],1.13
Cc1cc(OC(=O)N2CCCCC2)c(C(C)C)cc1[N+](C)(C)C,luciferase signal,[4],48 AU (inactive)
CC1[C@H](C)OC(=O)CC(O)CC(O)CC(O)CCC(O)C(O)C[C@]2(O)CC(O)C(C(=O)O)C(CC(OC3O[C@H](C)[C@@H](O)[C@H](N)[C@@H]3O)/C=C/C=C/C=C/C=C/CC/C=C/C=C/[C@H](C)[C@H]1O)O2 (stereo partly specified),inhibition,[11],3.51%
same,score,[12],-0.11
same,rescue above control,[13],3.77
same,cytochrome c release ratio,[14],0.93
same,inhibition of aggregation,[15],30.3%
same,glutamate uptake change,[16],9.44%
same,inclusion score,[17],2
same,aggregation suppression score,[18],0.00787
CNC(C)[C@H](O)c1ccccc1 (stereo partly specified),remaining NAD,[3],10 nM (inactive)
same,luciferase signal,[4],52 AU (inactive)
